Assay results: PubChem BioAssay (EPA / NIEHS)
The source made the active and inactive calls. The calls were made as follows: active = hit-call score of the fitted dose curve at least 0.9, where 1 is the maximum; inactive = score below 0.9.

Tests used:
[1] = read-out: TIMP metallopeptidase inhibitor 1 (TIMP1), TIMP1 (gene 7076); experiment: BSK_hDFCGF_TIMP1: BioMAP Diversity Plus: hDFCGF Assay for TIMP metallopeptidase inhibitor 1 (TIMP1) Biomarker Activity (AID 2283062); details: primary human foreskin fibroblasts; actives raise or lower the signal
Summary of the method: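 TIMP-1 measured by ELISA 24 h after chemical dosing of primary human skin fibroblasts, with gain or loss fitted relative to DMSO. Parallel SRB staining (560 nm) monitored overt cytotoxicity.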

[2] = read-out: Monokine induced gamma interferon (MIG), CXCL9 (gene 4283); experiment: BSK_hDFCGF_MIG: BioMAP Diversity Plus: hDFCGF Assay for Monokine induced gamma interferon (MIG) Biomarker Activity (AID 2283063); details: primary human foreskin fibroblasts; actives raise or lower the signal
Summary of the method: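 Human primary foreskin fibroblasts in the hDFCGF system, exposed to test chemical for 24 h; MIG measured by ELISA. Bidirectional curve fitting against DMSO negative control as activity baseline.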

[3] = read-out: Matrix Metallopeptidase 1 (MMP1), MMP1 (gene 4312); experiment: BSK_hDFCGF_MMP1: BioMAP Diversity Plus: hDFCGF Assay for Matrix Metallopeptidase 1 (MMP1) Biomarker Activity (AID 2283064); details: primary human foreskin fibroblasts; actives raise or lower the signal
Summary of the method: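 ELISA read-out of MMP1 from human foreskin fibroblasts (primary skin cells), 24 h post-dose. Gain or loss of signal was fitted bidirectionally versus DMSO negative control; cytotoxicity was checked by SRB in parallel cultures.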

[4] = read-out: Plasminogen activator inhibitor-1 (PAI1), SERPINE1 (gene 5054); experiment: BSK_hDFCGF_PAI1: BioMAP Diversity Plus: hDFCGF Assay for Plasminogen activator inhibitor-1 (PAI1) Biomarker Activity (AID 2283066); details: primary human foreskin fibroblasts; actives raise or lower the signal
Summary of the method: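 Human skin fibroblast cultures receive chemical for 24 h before PAI-1 is measured by ELISA; signal changes are fitted bidirectionally against DMSO-treated wells.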

[5] = read-out: Intercellular Adhesion Molecule 1 (ICAM1), ICAM1 (gene 3383); experiment: BSK_KF3CT_ICAM1: BioMAP Diversity Plus: KF3CT Assay for Intercellular Adhesion Molecule 1 (ICAM1) Biomarker Activity (AID 2283067); details: primary human keratinocytes with fibroblasts; actives raise or lower the signal
Summary of the method: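 Cell-surface ICAM-1 was measured by ELISA 24 h after dosing primary human skin keratinocytes co-cultured with fibroblasts. Parallel SRB staining tracked overt cytotoxicity. Gain or loss of signal was fitted relative to DMSO.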

[6] = read-out: Interferon-gamma inducible Protein 10 (IP10), CXCL10 (gene 3627); experiment: BSK_KF3CT_IP10: BioMAP Diversity Plus: KF3CT Assay for Interferon-gamma inducible Protein 10 (IP10) Biomarker Activity (AID 2283068); details: primary human keratinocytes with fibroblasts; actives raise or lower the signal
Summary of the method: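 KF3CT co-culture (keratinocytes + foreskin fibroblasts), 24 h compound, IP-10 by ELISA; bidirectional fit vs DMSO baseline.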

[7] = BSK_KF3CT_SRB: Viability Assessment in the BioMAP Diversity Plus: KF3CT Assay (AID 2283069); details: primary human keratinocytes with fibroblasts;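 also: total protein by sulforhodamine B staining as a cytotoxicity measure; read 24 h after compound addition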
Summary of the method: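 SRB read-out at 560 nm (0.1% stain, TCA-fixed cells) gauges overt cytotoxicity in a human skin keratinocyte–fibroblast co-culture 24 h post-dosing. Signal change was fitted bidirectionally relative to DMSO control.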

[8] = read-out: Interleukin-1 alpha (IL1a), IL1A (gene 3552); experiment: BSK_KF3CT_IL1a: BioMAP Diversity Plus: KF3CT Assay for Interleukin-1 alpha (IL1a) Biomarker Activity (AID 2283070); details: primary human keratinocytes with fibroblasts; actives raise or lower the signal
Summary of the method: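 Primary skin co-culture (keratinocytes, foreskin fibroblasts), 24 h exposure; ELISA for IL-1a; bidirectional curve fit vs DMSO.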

[9] = read-out: TIMP metallopeptidase inhibitor 2 (TIMP2), TIMP2 (gene 7077); experiment: BSK_KF3CT_TIMP2: BioMAP Diversity Plus: KF3CT Assay for TIMP metallopeptidase inhibitor 2 (TIMP2) Biomarker Activity (AID 2283071); details: primary human keratinocytes with fibroblasts; actives raise or lower the signal
Summary of the method: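 Measurements come from ELISA detection of TIMP-2 at 24 hours in a dosed human keratinocyte and foreskin fibroblast co-culture. DMSO serves as negative control and baseline.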

[10] = read-out: Transforming growth factor beta 1 (TGFb1), TGFB1 (gene 7040); experiment: BSK_KF3CT_TGFb1: BioMAP Diversity Plus: KF3CT Assay for Transforming growth factor beta 1 (TGFb1) Biomarker Activity (AID 2283072); details: primary human keratinocytes with fibroblasts; actives raise or lower the signal
Summary of the method: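 TGF-b1 ELISA on a 24 h dosed co-culture of human keratinocytes and foreskin fibroblasts; cytotoxicity tracked in parallel cultures by SRB staining.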

[11] = read-out: C-C motif chemokine 2 (Homo sapiens) (UniProt P13500); experiment: BSK_KF3CT_MCP1: BioMAP Diversity Plus: KF3CT Assay for Monocyte Chemoattractant Protein 1 (MCP1/CCL2) Biomarker Activity (AID 2283073); details: primary human keratinocytes with fibroblasts; actives raise or lower the signal
Summary of the method: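 ELISA read-out of MCP-1, 24 h post-dose, in primary human skin keratinocytes co-cultured with fibroblasts. Parallel SRB staining monitors cytotoxicity; changes fitted both directions relative to DMSO.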

[12] = read-out: urokinase plasminogen activator (uPA), PLAU (gene 5328); experiment: BSK_KF3CT_uPA: BioMAP Diversity Plus: KF3CT Assay for urokinase plasminogen activator (uPA) Biomarker Activity (AID 2283075); details: primary human keratinocytes with fibroblasts; actives raise or lower the signal
Summary of the method: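 Skin co-culture (keratinocytes + foreskin fibroblasts), human primary; 24 h post-dose; uPA by ELISA; gain/loss fit vs DMSO baseline.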

CD40, CD40 (gene 958) = experiment: BSK_LPS_CD40: BioMAP Diversity Plus: LPS Assay for CD40 Biomarker Activity (AID 2283076); details: primary human HUVEC with PBMC; actives raise or lower the signal
Summary of the method: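 In the LPS system of human endothelial cells with peripheral blood mononuclear cells, CD40 levels were read by ELISA 24 h post-treatment. Signal changes in either direction were fitted against the DMSO baseline, with parallel SRB protein staining.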

[13] = read-out: E-selectin (Homo sapiens) (UniProt P16581); experiment: BSK_LPS_Eselectin: BioMAP Diversity Plus: LPS Assay for Eselectin Biomarker Activity (AID 2283077); details: primary human HUVEC with PBMC; actives raise or lower the signal
Summary of the method: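 E-selectin ELISA on LPS-stimulated endothelial cell/PBMC co-cultures, read 24 h post-treatment; gains and losses fitted against DMSO. Parallel SRB staining (0.1% SRB after 10% TCA fixation, 560 nm) flags overt cytotoxicity.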

[14] = read-out: Interleukin-8 (IL8), CXCL8 (gene 3576); experiment: BSK_LPS_IL8: BioMAP Diversity Plus: LPS Assay for Interleukin-8 (IL8) Biomarker Activity (AID 2283078); details: primary human HUVEC with PBMC; actives raise or lower the signal
Summary of the method: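 ELISA read-out of IL-8 after 24 h chemical treatment of LPS-activated endothelial/PBMC human primary co-cultures. Changes either up or down relative to DMSO; overt cytotoxicity checked by sulforhodamine B staining in parallel wells.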

[15] = read-out: Interleukin-1 alpha (IL1a), IL1A (gene 3552); experiment: BSK_LPS_IL1a: BioMAP Diversity Plus: LPS Assay for Interleukin-1 alpha (IL1a) Biomarker Activity (AID 2283080); details: primary human HUVEC with PBMC; actives raise or lower the signal
Summary of the method: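 Readout is IL-1a level by ELISA, 24 h post-dose, fitted as gain or loss relative to DMSO. System: LPS-activated human primary co-culture of vascular endothelium and peripheral blood mononuclear cells, with parallel SRB total-protein cytotoxicity.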

[16] = read-out: Monocyte Chemoattractant Protein-1 (MCP1), CCL2 (gene 6347); experiment: BSK_LPS_MCP1: BioMAP Diversity Plus: LPS Assay for Monocyte Chemoattractant Protein-1 (MCP1) Biomarker Activity (AID 2283081); details: primary human HUVEC with PBMC; actives raise or lower the signal
Summary of the method: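 Secreted MCP-1 read by ELISA at 24 h post-dosing in an LPS-activated co-culture of endothelial cells with peripheral blood mononuclear cells. Fits run in both directions, DMSO as baseline; parallel SRB staining tracks overt cytotoxicity.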

[17] = read-out: Matrix Metallopeptidase 9 (MMP9), MMP9 (gene 4318); experiment: BSK_KF3CT_MMP9: BioMAP Diversity Plus: KF3CT Assay for Matrix Metallopeptidase 9 (MMP9) Biomarker Activity (AID 2283074); details: primary human keratinocytes with fibroblasts; actives raise or lower the signal;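 as to AC50: MMP9 protein level quantified by ELISA in the co-culture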
Summary of the method: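 ELISA read-out of MMP-9 at 24 h post-dosing in a co-culture of human skin keratinocytes and foreskin fibroblasts. Gain or loss of signal was fitted in both directions against DMSO.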

[18] = BSK_LPS_SRB: Viability Assessment in the BioMAP Diversity Plus: LPS Assay (AID 2283079); details: primary human HUVEC with PBMC;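 also: total protein by sulforhodamine B absorbance as a cytotoxicity measure; measured one day after compound addition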
Summary of the method: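 SRB viability endpoint: cells fixed with 10% TCA, stained with 0.1% SRB, read at 560 nm, 24 h post-dose. HUVEC/PBMC co-culture; signal change in either direction scored relative to DMSO.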

[19] = read-out: Vascular cell adhesion molecule 1 (VCAM1), VCAM1 (gene 7412); experiment: BSK_hDFCGF_VCAM1: BioMAP Diversity Plus: hDFCGF Assay for Vascular cell adhesion molecule 1 (VCAM1) Biomarker Activity (AID 2283065); details: primary human foreskin fibroblasts; actives raise or lower the signal
Summary of the method: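 ELISA readout of VCAM-1 on human dermal fibroblast primary cultures, 24 h after chemical exposure. Gain or loss of signal fitted in both directions against DMSO baseline.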

Measured: AC50

Chain of E-selectin (Homo sapiens) (P16581 whole entry, looked up): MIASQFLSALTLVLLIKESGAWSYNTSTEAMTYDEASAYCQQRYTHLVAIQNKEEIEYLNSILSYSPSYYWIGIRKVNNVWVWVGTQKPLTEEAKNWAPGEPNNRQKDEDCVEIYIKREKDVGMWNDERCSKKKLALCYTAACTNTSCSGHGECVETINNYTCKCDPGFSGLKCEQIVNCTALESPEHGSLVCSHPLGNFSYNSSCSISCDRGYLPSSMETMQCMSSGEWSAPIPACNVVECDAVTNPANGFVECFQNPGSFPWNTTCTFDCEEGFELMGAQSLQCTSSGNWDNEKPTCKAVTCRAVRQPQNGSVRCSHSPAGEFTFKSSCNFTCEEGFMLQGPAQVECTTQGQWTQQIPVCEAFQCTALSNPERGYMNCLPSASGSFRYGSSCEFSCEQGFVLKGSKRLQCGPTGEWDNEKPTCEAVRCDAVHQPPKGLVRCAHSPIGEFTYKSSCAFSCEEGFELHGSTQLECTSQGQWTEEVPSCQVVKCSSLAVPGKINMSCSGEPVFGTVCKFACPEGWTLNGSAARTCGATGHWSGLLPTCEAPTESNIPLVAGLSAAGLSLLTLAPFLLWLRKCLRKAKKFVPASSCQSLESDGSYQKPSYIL

CCCCOC(=O)CCCCCCCCC(=O)OCCCC
not listed: [17] | [18] | [19]
inactive: all other assays above

CCCCCCCCCCCCCO
inactive: [13] | [18] | [15] | [16]
active: [1] 13.1 µM | [2] 24.3 µM | [3] 15.6 µM | [5] 36.7 µM | [6] 36.2 µM | [7] 31.9 µM | [8] 35.2 µM | [9] 34.1 µM | [10] 32.1 µM | [11] 26.1 µM | [17] 31.2 µM | [12] 37.6 µM | [14] 34.2 µM

O=C(O)Cc1ccccc1Nc1c(Cl)cccc1Cl
active: [11] 8.68 µM
not listed: [4] | [18]
inactive: all other assays above

Cc1cccc([N+](=O)[O-])c1C
not listed: [17] | [18] | [19]
inactive: all other assays above

COC(=O)c1ccc(O)cc1
not listed: [4] | CD40, CD40 (gene 958) | [17]
inactive: all other assays above

CCCCN(CCCC)CCCC
not listed: [4] | CD40, CD40 (gene 958)
inactive: all other assays above

Cc1nc(-c2ccc3c(c2)CCN(CCC2CCC(NC(=O)/C=C/c4ccc(F)cc4)CC2)CC3)no1 (stereo not drawn)
active: CD40, CD40 (gene 958) 3.86 µM | [14] 6.69 µM
not listed: [1]
inactive: all other assays above
